Anthrax LF prot: Bacillus anthracis LF protease inhibitors, primary screen, biochemical, multiplex microsphere, MLPCN library. multiplex microsphere protease cleavage assay. inhibition, % at 10 µM. hit rate 0.12% among 360,000; note: plate controls were buffer without enzyme for full effect and enzyme alone for no effect
BoNT-F LC inh: BoNT/F light chain protease inhibitors, primary screen, biochemical, flow cytometry, MLPCN library | Botulinum neurotoxin type F light chain protease (Clostridium botulinum) | Multiplex microsphere protease cleavage assay | inhibition, % at 10 µM | hit rate 0.22% among 360,000; in the data active = inhibition above about 35%, passing the limit was not always enough; inconclusive = no clear call, values can overlap the other calls; note: plate controls were buffer without enzyme for full effect and enzyme alone for no effect
Autofluor counter: counter-screen for toxin protease inhibitors: compound fluorescence; compound autofluorescence counterscreen, microsphere flow cytometry; stronger effect = higher value; fluorescence intensity (concentration not given with the values); AID 624483; hit rate 3.1% among 360,000; in the data active = fluorescence intensity above about 16000; inconclusive = no clear call, values can overlap the other calls
BoNT A protease: BoNT/A light chain protease inhibitors, primary screen, biochemical, flow cytometry, MLPCN library. Botulinum neurotoxin type A light chain protease (Clostridium botulinum A str. ATCC 3502). multiplex microsphere protease substrate cleavage. inhibition, % at 10 µM. hit rate 0.17% among 360,000. AID 588499, 2011; note: plate controls were buffer without enzyme for full effect and enzyme alone for no effect
MazF activator: activators of E. coli MazEF toxin-antitoxin RNase, primary screen, biochemical, fluorescence, uHTS; activation, % at 20 µM; FAM/BHQ RNA-DNA oligo cleavage fluorescence, 5 h; Endoribonuclease toxin MazF (Escherichia coli (strain K12)), P0AE70; hit rate 0.32% among 350,000; AID 504720, 2011; in the data active = activation above about 50%
Target sequence (P0AE70 whole entry, looked up): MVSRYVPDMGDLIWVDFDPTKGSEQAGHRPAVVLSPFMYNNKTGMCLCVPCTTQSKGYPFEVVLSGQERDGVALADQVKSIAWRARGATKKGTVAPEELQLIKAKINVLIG
Starred values were filed as active, the others as inactive; ? = inconclusive; / = no result given. The list is not random: actives were taken first. Their share in the collection is about 3.7%. Cut-off read from the data, not from the text of the source, unless noted: active = inhibition above about 30%; inconclusive = no clear call, values can overlap the other calls; inactive = below that.

SMILES	Anthrax LF prot	BoNT-F LC inh	Autofluor counter	BoNT A protease	MazF activator
OCC1OC(n2cnc3c(N4CCCCC4)ncnc32)C(O)C1O (configuration not stated)	-2.6	-1.6	3459	-0.1	3.9
Cn1c(=O)cc(SCC(=O)Nc2ccc3c(c2)OCO3)c2ccccc21	1.2	-2.7	3610	0.4	11.8
O=C(NCc1ccc(F)cc1)C1CCCN(C(=O)Nc2ccccc2)C1 (configuration not stated)	-4.4	-0.6	19569*	?	-0.5
CS(=O)(=O)n1nc(-c2ccc(Cl)cc2)nc1SCc1ccccc1	-1.2	-6.2	24875*	-3.7	3.3
CCC(=O)Nc1ccc2c(c1)Cc1cc([N+](=O)[O-])ccc1-2	7.7	-0.3	2971	3.0	58.3*
CCN(CC)c1ccc(C=Nc2ccc(C)cc2)c(O)c1	24.3	10.6	4258	28.3	1.7
O=C1C=C(NCC2CCCO2)C2(CCCCC2)O1 (configuration not stated)	-2.6	2.2	19832*	2.5	-3.8
CC1NC(=O)c2ccccc2-n2c1nc1ccc(F)cc1c2=O (configuration not stated)	-3.0	-1.6	4759	-0.8	/
O=C(Cc1nc(-c2ccc([N+](=O)[O-])cc2)cs1)Nc1ccccc1	-5.4	0.9	21221*	2.5	-4.2
Cc1ccc(-n2c(SCC(N)=O)nnc2-c2ccc(S(=O)(=O)N3CCCCC3)cc2)c(C)c1	-1.3	0.3	16453*	1.1	-7.6
CCCCn1c(CN(C)Cc2ccccc2)nc2c1c(=O)n(C)c(=O)n2C	-5.8	-2.0	19708*	-0.4	-3.4
CCOC(=O)C1=CCN(S(=O)(=O)c2ccc(C)cc2)[C@H]1c1ccccc1Cl	-2.9	-1.5	5680	-0.8	/
COc1ccc(NCC(=O)Nc2ccc(C#N)cc2)cc1Cl	-0.6	-3.6	22730*	1.2	11.2
Cc1ccc(-c2cnn(-c3cccc([N+](=O)[O-])c3)c2N)cc1	-1.7	-0.4	23689*	0.3	-1.0
Cc1cccc(NS(=O)(=O)c2ccc(C3CCCCC3)cc2)n1	0.3	-2.9	22937*	-1.7	-1.0
COC(=O)CSc1nc2cc(OC)ccc2cc1C#N	-7.7	-2.8	9666	0.5	202.8*
C[C@H](N)c1nnc(SCc2ccc(Cl)cc2Cl)o1	-4.1	-9.5	25593*	-4.6	1.3
Nc1cc(Cl)cc2c1-c1ccc(Cl)cc1C2	2.1	1.9	3628	1.3	64.7*
COc1ccc(NC(=O)CSc2nc(N)c(C#N)cc2C#N)cc1	-2.7	0.7	7786	1.0	-14.4
COc1ccccc1N1CCN(C(c2cc3ccc(C)cc3[nH]c2=O)c2nnnn2C2CCCC2)CC1 (configuration not stated)	-8.4	4.7	14791	4.2	-2.4
c1ccc(OCCCCN2CCOCC2)cc1	-1.8	0.9	16576*	-0.6	7.3
O=C(NCc1ccc2c(c1)OCO2)C1CCN(c2ccc(S(=O)(=O)N3CCCC3)cc2)CC1	-2.5	-3.6	19826*	-0.8	2.4
COC(=O)c1c(NC(C)=O)sc2c1CCCC2	-9.8	-32.3	4342	-1.6	-3.2
OCc1ccccc1-c1cnc2sc(NCc3ccc(F)cc3)nn12	-5.7	-0.1	3745	0.0	/
CC1CCCC(C)N1C(=O)COC(=O)CSc1ccc(C(N)=O)cc1[N+](=O)[O-] (configuration not stated)	-18.2	-109.7	21171*	-64.0	5.0
SMILES	Anthrax LF prot	BoNT-F LC inh	Autofluor counter	BoNT A protease	MazF activator
O=C(c1ccc(Cl)cc1)c1oc2ccccc2c1CS(=O)(=O)c1ccccc1	-3.9	0.6	22160*	0.2	-4.4
O=C(CCc1ccccc1)Nc1ccc(NC(=O)c2ccco2)nc1	/	/	/	/	618.4*
COc1ccccc1NS(=O)(=O)c1cccc(C(=O)NCC(c2ccc(F)cc2)N2CCOCC2)c1 (configuration not stated)	-0.6	3.5	5913	-1.0	-2.6
CC1CCN(CCC(=O)N2CCCc3c2c(=O)oc2ccc(O)cc32)CC1	-11.7	-19.5	10817	-4.0	1.3
CCOC1=C2CN(S(=O)(=O)c3ccc(C)cc3)[C@@H](c3cccs3)C[C@H]2[C@H]2C(=O)N(c3ccccc3)C(=O)[C@H]2C1	-3.3	14.9	4281	0.7	/
Cc1ccc(/C=N/NC(=O)c2cc3c(s2)CCCC3)o1	1.3	-2.8	3165	-0.2	3.4
COc1ccc2c(c1)CCc1c(C(=O)N3CCOCC3)noc1-2	-18.3	15.7	18054*	12.2	3.4
O=C(Nc1nc(-c2cccnc2)cs1)c1cccc([N+](=O)[O-])c1	-0.8	-1.9	4501	-1.0	12.8
CC(=O)CSc1nc2ccc(Nc3nc(N4CCOCC4)nc(N4CCOCC4)n3)cc2s1	0.2	1.5	16232*	0.4	-15.8
CC(C)c1ccc(CN(C)C(=O)c2ccc(S(=O)(=O)NCc3ccco3)cc2)cc1	2.0	-6.0	5316	2.3	2.1
Cc1ccc(NS(=O)(=O)c2ccc(NC(=O)c3cccs3)cc2)c(C)c1	0.2	1.1	2524	0.1	53.0*
COc1ccc(C(=O)Nc2cccc3cccnc23)cc1OC	-1.0	-3.5	23720*	0.4	2.3
Cc1nn2c(N3CCN(C4CCCC4)CC3)cc(C(C)(C)C)nc2c1-c1ccccc1	-10.0	-3.8	23963*	?	0.4
CCCCN1C(=O)NC(NS(=O)(=O)c2ccc(N)cc2)(C(F)(F)F)C1=O (configuration not stated)	-6.4	1.5	19835*	1.9	-4.1
COCCCn1c(=O)c2ccccc2n(Cc2cc(C(=O)OC)ccc2OC)c1=O	29.4	?	3814	-1.2	6.9
CC(C)[N+]1=C2C=CC=CC=C2SC12C([N+](=O)[O-])=CC(=[N+]([O-])[O-])C=C2[N+](=O)[O-] (configuration not stated)	-11.6	?	2794	40.9*	0.4
COC(=O)C1=C(c2cc3ccccc3o2)C[C@@H]2CC[C@H]1N2C	-9.3	-2.2	4201	-0.3	-7.7
CCc1ccc(C(=O)NNC(=O)C2CC(=O)N(Cc3ccccc3)C2)cc1 (configuration not stated)	-6.4	-5.4	5195	0.0	-1.4
CCOC(=O)c1c(N)nn(C(=O)c2ccccc2F)c1-c1ccc(OC)cc1	-0.8	1.1	3958	-0.8	1.8
CCOC(=O)CC[C@H](NC(=O)Cn1cnc2c(SC)nc(N)nc21)C(=O)OCC	-7.6	2.4	3600	-0.5	3.4
CC1CCCCN1C(=O)COC(=O)CSc1ccc(C(N)=O)cc1[N+](=O)[O-] (configuration not stated)	-0.6	-6.1	5604	2.3	-5.1
COC(=O)Nc1ccc(S(=O)(=O)NCCO)cc1	-1.5	-6.6	18225*	-4.1	1.8
Cc1nn2c(Nc3ccc(F)cc3)c3c(nc2c1-c1ccccc1)CCC3	0.3	-8.1	2263	-0.6	12.5
Cc1ccc(S(=O)(=O)NCCN=C(CN2CCCC2)NS(=O)(=O)c2ccc(C)cc2)cc1	-8.0	-4.9	24857*	?	-8.5
COC(=O)c1ccc(NC(=S)N2CCN(Cc3cccc(C)c3)CC2)cc1	3.6	5.1	21917*	2.6	0.3

Source: PubChem
